High-throughput results (PubChem)
D2 PAM-1: positive allosteric modulators of human D2 dopamine receptor. potentiation, % at 10 µM. actives 0.34% (n = 340,000). AID 485347. HEK293 T-REx D2, calcium flux, EC20 dopamine potentiation;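 active = potentiation over 3 SD above the plate norm, cut at about 30% in these data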; also: 0% is about no effect
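Potentiation of an EC20 dopamine calcium response is measured in a force-coupled, tetracycline-inducible Hek293 Trex D2 line. Compound-only kinetic reads over 180 s flag agonists before dopamine addition.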
D2 ag-1: agonists of human D2 dopamine receptor; HEK293 T-REx D2 cells, calcium flux agonist mode; activation, % at 2 µM; actives 0.53% (n = 340,000); AID 485358;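 active = activation over 3 SD above normal in the single-dose calcium agonist read, cut at about 30% in these data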; also: 0% is about no effect
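In this primary screen, compounds producing a positive calcium signal within 180 s of addition to tetracycline-induced, force-coupled HEK293 Trex D2 cells are flagged; cells are dye-loaded with a no-wash calcium kit beforehand.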
D2 antagonist: antagonizes the human D2 dopamine receptor | P14416 | HEK293 TREx D2 cells, calcium flux, dopamine EC80 | inhibition, % at 10 µM | actives 2% (n = 340,000); in the data active = inhibition above about 30%; inactive = below that, where a call was filed; also: 0% is about no effect
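Tetracycline-induced HEK293 TREx cells expressing D2 receptor forced-coupled to calcium signalling, loaded with no-wash calcium dye. Compounds added and calcium flux read 180 s, then dopamine added at EC80 and read a further 180 s.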
D2 PAM-2: potentiates the human D2 dopamine receptor allosterically | P14416 | potentiation, % (test concentration not listed) | DiscoveRx D2 beta-arrestin cells, luminescence, 90 min; 100% = 57 uM dopamine signal | actives 0.23% (n = 360,000); in the data active = potentiation above about 50%; inconclusive = mostly about 30% to 49%
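D2 cells co-treated with compound plus 50 nM dopamine (EC20) for 90 min at 37 deg C to detect potentiation. Beta-arrestin recruitment was read as enzyme-fragment luminescence after 1 h at ambient temperature. Full response was set by 57 uM dopamine.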
D2 ag-2: activates the human D2 dopamine receptor | activation, % (concentration not given with the values) | DiscoveRx PathHunter D2 beta-arrestin, luminescence, 90 min; 100% = 57 uM dopamine signal | actives 0.084% (n = 360,000) | AID 624465 | P14416; in the data active = activation above about 40%; inconclusive = between about 15% and that limit
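DiscoveRx PathHunter D2 beta-arrestin cells (2,100/well) attached overnight, then compound-stimulated 90 min at 37 C in HBSS/10 mM HEPES/0.1% Tween-20 buffer; beta-galactosidase complementation read by luminescence after 1 h at ambient temperature. Dopamine 57 uM final (EC100) as control.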
D3 ag: activates human D3 dopamine receptor beta-arrestin recruitment; actives 4% (n = 2,300); shares compounds with D2 ag-1; DiscoveRx D3 beta-arrestin cells, luminescence, 90 min; Potency, µM (series often up to 76.9 µM), for inactives: top-dose activation, usual class: activators;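 also: potency is read from the fitted curve at half-maximal effect; 100% = dopamine control response; nearly all actives have a fitted effect of over 70% in size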
Target sequence (P35462 whole entry, looked up): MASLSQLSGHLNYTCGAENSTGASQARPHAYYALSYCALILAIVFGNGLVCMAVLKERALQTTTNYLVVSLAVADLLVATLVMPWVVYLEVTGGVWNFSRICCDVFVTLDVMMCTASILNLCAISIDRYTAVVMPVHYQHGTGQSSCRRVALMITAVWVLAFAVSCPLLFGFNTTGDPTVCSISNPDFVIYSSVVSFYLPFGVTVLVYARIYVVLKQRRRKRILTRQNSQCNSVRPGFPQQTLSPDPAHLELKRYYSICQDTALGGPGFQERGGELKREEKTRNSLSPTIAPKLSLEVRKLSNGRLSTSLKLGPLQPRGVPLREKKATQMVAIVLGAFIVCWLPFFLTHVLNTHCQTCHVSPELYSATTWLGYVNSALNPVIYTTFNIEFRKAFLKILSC
D2 ag-3: activates human D2 dopamine receptor in D3 counterscreen; Potency, µM (top dose mostly 76.9 µM), for the others: at the top dose activation, usual class: activators; AID 720507; DiscoveRx PathHunter D2 beta-arrestin, luminescence, 90 min; response scale: percent relative to full dopamine signal; shares compounds with D2 ag-1; actives 5.9% (n = 2,300); also: potency is read from the fitted curve at half-maximal effect; % of control where 0% means no effect; nearly all actives have a fitted effect of over 70% in size
The depositor's hits bear a star; ? = inconclusive; · = no result shown. Compounds with a hit are over-represented: about 2.4% of the library has one in this group of screens. Unless noted, calls follow the shape of the dose curve; as a rule, active = well fitted activation curve with a large enough effect; inconclusive = small, poorly fitted or top-dose-only effect; inactive = flat fitted curve, though single readings scatter.

SMILES	D2 PAM-1	D2 ag-1	D2 antagonist	D2 PAM-2	D2 ag-2	D3 ag	D2 ag-3
O=C(CN1C(=O)COc2ccc(S(=O)(=O)N3CCCCCC3)cc21)NCCc1ccccc1	-3	-1	·	·	·	·	·
Cc1ccc(NC(=O)C2CCCN(S(=O)(=O)c3cccs3)C2)c(C)c1 (stereo not drawn)	16	0	·	·	·	·	·
Nc1nc(CN2CCN(c3ccccc3F)CC2)nc(Nc2ccccc2)n1	-24	60*	47*	-3	6	9%	16%
O=C(N/N=C/c1ccccc1[N+](=O)[O-])c1cccs1	-13	0	-19	-2	2	·	·
Cc1ccc2c(c1)N(C(=O)CCC(=O)N1CCN(c3ccccn3)CC1)CC(C)O2 (stereo not drawn)	-18	50*	-12	-3	-4	12%	9%
O=C(CCN1CCN(c2ccccc2)CC1)N/N=C/c1ccccc1OC(F)F	-22	75*	88*	9	?	-5%	?
O=C(Nc1cccc(OCc2cc(=O)n3ccccc3n2)c1)Nc1cccc(C(F)(F)F)c1	-12	1	·	·	·	·	·
Cc1ccc(C)c(N/C(N)=N/c2nc(C)cc(C)n2)c1	-19	56*	22	-26	-8	-2%	16%
CSc1ccc(CCNc2ncnc3onc(C)c23)cc1	0	0	·	·	·	·	·
Cc1ccccc1-c1ccc(/C=C2/SC(N3CCOCC3)=NC2=O)o1	-34	73*	83*	?	49*	-6%	?
CC(OC(=O)CNC(=O)c1ccc(Br)cc1)C(=O)NC1CCCCC1C (stereo not drawn)	-7	0	3	-11	-5	-1%	0%
COc1ccc(/C=N\NC(=O)CCN2CCN(c3ccccc3)CC2)cc1OC	-30	75*	56*	-27	3	15%	21%
CCn1cc2c(n1)-c1c(oc(C(=O)Nc3cccc(C)c3C)c1C)CC2	-8	0	·	·	·	·	·
CN(C)CCNC(=O)c1coc(=O)c(Br)c1	4	0	6	20	-3	·	·
CCOC(=O)c1cccc(NC(=O)c2cnccn2)c1	1	·	·	-6	-4	-12%	-3%
COc1cc(C(C)=O)ccc1OCC(O)CN1CCN(c2ccc(F)cc2)CC1 (stereo not drawn)	-15	41*	40*	-5	-1	8%	5%
CCSc1ncc(Cl)c(C(=O)Nc2ccc(S(=O)(=O)Nc3nccc(C)n3)cc2)n1	15	2	·	·	·	·	·
Cc1cc(C)nc(/N=C(\N)Nc2ccc(SC(F)F)cc2)n1	-12	49*	6	-17	1	-12%	9%
COc1cc(Cl)c(C)cc1NC(=O)c1cnc(N2CCOCC2)c2ccccc12	-8	1	·	·	·	·	·
COc1ccccc1OCCNC(=O)c1ccco1	-6	1	1	-2	-5	·	·
COc1ccc(NC(=O)N2CCCCCC2)c(OC)c1	-2	0	-7	-13	-1	·	·
Clc1ccccc1CSc1nc(NCCc2ccccc2)c2ccccc2n1	2	0	·	·	·	·	·
CCN(C(=O)c1cc2c(s1)-c1ccccc1OC2)c1cccc(C(F)(F)F)c1	9	0	·	·	·	·	·
Cc1cccc(CSc2cn(CC(=O)N3CCCC3)c3ccccc23)c1	1	0	·	·	·	·	·
COc1ccccc1NC(=O)N1CCN(c2ccccn2)CC1	-10	37*	-30	4	-4	5%	0%
SMILES	D2 PAM-1	D2 ag-1	D2 antagonist	D2 PAM-2	D2 ag-2	D3 ag	D2 ag-3
Cc1nc2ccccc2n1CCc1nc2c3ccccc3nc(SCc3ccc(C#N)cc3)n2n1	8	0	·	·	·	·	·
Cn1c(N)c(C(=O)Nc2ccccc2)c(=O)[nH]c1=O	·	·	·	-6	1	·	·
CC1CCC(NC(=O)CCc2cn(Cc3ccc(F)cc3)c3ccccc23)CC1 (stereo not drawn)	4	0	·	·	·	·	·
N#CC(C(=O)OCc1ccccc1)c1nc2ccccc2nc1N1CCOCC1 (stereo not drawn)	8	5	24	-5	-8	-25%	-7%
O=C(NCc1ccc2c(c1)OCO2)c1nc(Cn2cc(Br)cn2)no1	·	·	·	-4	2	-1%	-3%
O=C1c2cccc3cccc(c23)C(=O)N1c1ccc(O)cc1	-2	0	4	-1	3	·	·
CCCOc1ccc(C(=O)N2CCN(c3ccc(N)cc3Cl)CC2)cc1	-5	31*	2	-3	-3	-3%	2%
CCCCc1ccc(N/C(N)=N/c2nc(C)cc(C)n2)cc1	-14	56*	43*	-4	?	?	?
COc1ccccc1N1CCN(C(=O)CSc2nnnn2C2CC2)CC1	1	1	2	-15	-2	·	·
COC(=O)c1ccc(C(=O)NC(=S)Nc2nc3c(s2)CCCC3)cc1	·	·	·	10	-1	·	·
CCCN(CCC)c1nn2c(=O)c(C(=O)NCc3cccc(OC)c3)cnc2s1	-6	·	·	·	·	·	·
O=C(NC1CCCC1)C1CCC(CNS(=O)(=O)c2ccc(F)cc2)CC1 (stereo not drawn)	7	-1	15	-2	-2	-9%	0%
Cc1cc2nc(C3CCN(CC4COc5ccccc5O4)CC3)[nH]c2cc1C (stereo not drawn)	-19	47*	11	-8	4	17%	?
CS(=O)(=O)N1CCc2cc(C(=O)N3CCCCC3)ccc21	-5	0	4	-4	2	·	·
CC(=O)N1c2ccc(S(=O)(=O)NCC3CCC(C(=O)NCCC(C)C)CC3)cc2CC1C (stereo not drawn)	-13	·	·	·	·	·	·
O=C(N/N=C/c1cn[nH]c1-c1ccccc1)c1ccco1	13	1	4	-4	0	·	·
CCCCC(=O)OCc1c(-c2cccc(OC)c2)ncc2ccccc12	-4	-1	25	-3	1	-8%	2%
Nc1nc(CN2CCN(c3cccc(Cl)c3)CC2)nc(N2CCCc3ccccc32)n1	-16	42*	70*	29	?	16%	?
